# The sample as a whole holds a higher share of hits than the screen did.
# TDP1 cell noCPT: qHTS for Inhibitors of human tyrosyl-DNA phosphodiesterase 1 (TDP1): qHTS in cells in absence of CPT | 420,000 compounds, 15% hits | Potency, µM (doses to about 46.2 µM), without a hit: top-dose activity change, negative = growth inhibition, hits mostly inhibitors | DT40 Tdp1-/- hTDP1 cells, no CPT, ATP luminescence, 48 h; also: potency is read from the fitted curve at half-maximal effect; nearly all actives have a fitted effect of over 55% in size
#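 A cellular qHTS used chicken DT40 cells lacking endogenous Tdp1 but carrying stably transfected human TDP1. Compounds were applied without camptothecin, and cell growth kinetics were judged by ATP-dependent luminescence after ≥48 hr.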
# HT1080NT lethal: kills 2HG-producing HT-1080-NT fibrosarcoma cells | HT-1080-NT fibrosarcoma viability, CellTiter-Glo ATP luminescence, 48 h | Potency, µM (titrated, usually from 46.1 µM), for the others: at the top dose activity, negative = less viability, usual class: cytotoxic | 360,000 compounds, 1.6% hits;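 also: NT is the 2HG producing partner of a matched IDH1 knockdown line; potency is read from the fitted curve at half-maximal effect; 0% = DMSO-treated cells and -100% = media-only wells without cells; nearly all actives have a fitted effect of over 55% in size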
#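 HT-1080-NT; 750 cells/well; 5% FBS RPMI; 48 h compound, 37 degrees C; CellTiter-Glo luminescence; curve fitting and curve-class assignment.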
# HT1080 IDH1KD tx: HT-1080 IDH1 knockdown cell toxicity (counter line) | 360,000 compounds, 2% hits | Potency, µM (series often up to 46.1 µM), inactives show at the highest dose activity, negative = toxicity, usual class: cytotoxic | HT-1080 IDH1 knockdown viability, ATP luminescence, 48 h;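 also: potency is read from the fitted curve at half-maximal effect; 0% = DMSO wells and -100% = cell-free medium wells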
#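 % activity derives from luminescence (CellTiter-Glo), normalised to DMSO and no-cell wells. HT-1080-IDH1KD cells, 750/well, had 48 h compound exposure at 37 °C.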
# ALOX12 inh: inhibitors of human 12S-lipoxygenase ALOX12; P18054; purified 12hLO, xylenol orange hydroperoxide absorbance; Potency, µM (titrated, usually from 108 µM), for the others: at the top dose activity change, negative = inhibition, hits mostly inhibitors; 580,000 compounds, 1.1% hits; AID 1671190; also: potency is read from the fitted curve at half-maximal effect
# Target sequence (P18054 whole entry, looked up): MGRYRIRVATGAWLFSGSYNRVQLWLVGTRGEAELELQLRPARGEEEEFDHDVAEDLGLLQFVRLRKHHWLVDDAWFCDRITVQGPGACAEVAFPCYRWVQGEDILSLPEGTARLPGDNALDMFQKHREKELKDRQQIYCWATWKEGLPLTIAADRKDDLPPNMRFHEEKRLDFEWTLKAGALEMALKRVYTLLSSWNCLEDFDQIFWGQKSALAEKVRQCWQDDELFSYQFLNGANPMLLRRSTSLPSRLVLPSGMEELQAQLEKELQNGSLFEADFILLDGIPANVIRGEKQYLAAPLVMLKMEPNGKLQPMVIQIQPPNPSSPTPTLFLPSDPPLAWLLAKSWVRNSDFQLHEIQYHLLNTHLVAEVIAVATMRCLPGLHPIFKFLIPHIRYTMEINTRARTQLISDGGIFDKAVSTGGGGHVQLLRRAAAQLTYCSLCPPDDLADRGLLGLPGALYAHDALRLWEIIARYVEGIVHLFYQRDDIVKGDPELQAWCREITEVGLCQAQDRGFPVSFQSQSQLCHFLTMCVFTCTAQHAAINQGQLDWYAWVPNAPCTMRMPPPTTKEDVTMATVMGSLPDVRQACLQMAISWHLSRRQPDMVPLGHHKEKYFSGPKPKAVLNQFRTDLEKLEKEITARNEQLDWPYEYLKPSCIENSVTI
#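 Hydroperoxide product was detected by ferrous iron/xylenol orange as the 573 to 405 nm absorbance ratio. Arachidonic acid at 40 uM (final) was turned over for 30 min at room temperature by 150 nM human 12hLO, pH 7.0 Hepes buffer, after 15 min compound preincubation.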
# IL-1B inflam inh: blocks inflammasome-driven IL-1 beta release; THP-1 LPS/ATP IL-1B secretion, AlphaLISA, 16 h; hits give low values; activity change, % at 57.5 µM; 360,000 compounds, 4.7% hits; AID 743279; in the data active = activity change below about -50%; inconclusive = mostly about -30% to -49%
#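 Secreted IL-1B measured by AlphaLISA bead assay after 16 h compound exposure of THP-1 cells; compounds (final up to 57.5 uM) added 1 h before LPS (250 ng/mL) and ATP (1.25 mM) stimulation; lower signal means less secretion.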
# TDP1 cell CPT: DT40-hTDP1 cell growth loss with CPT. Potency, µM (doses to about 46.2 µM), for inactives: at the highest dose activity change, negative = growth inhibition, most hits filed as inhibitors. AID 686979. chicken DT40 Tdp1-/-;hTDP1 cells + 20 nM CPT, ATP luminescence, 48 h. 420,000 compounds, 12% hits; also: potency is read from the fitted curve at half-maximal effect; nearly all actives have a fitted effect of over 55% in size
#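 Chicken DT40 Tdp1-/- cells complemented with human TDP1, 400 cells/well, exposed to compounds plus 20 nM camptothecin for at least 48 h at 37 C; viability read as ATP content by CellTiter-Glo luminescence.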
# Numbers without * were called inactive; ? = inconclusive; / = no result given; ! = not confirmed by another sample; [ ] = remark or other dose. Unless noted, calls follow the shape of the dose curve; as a rule, active = well fitted curve in the direction sought with a large enough effect; inconclusive = small, poorly fitted or top-dose-only effect, or another doubt; inactive = no such curve, though single readings can be large; an effect the other way counts as inactive or inconclusive. Unless noted, % is scaled to controls: 0 for no effect and ±100 for the full control effect.
SMILES,TDP1 cell noCPT,HT1080NT lethal,HT1080 IDH1KD tx,ALOX12 inh,IL-1B inflam inh,TDP1 cell CPT
Cc1ccc(C(=O)Nc2ccc(-c3nc4ccccc4s3)cc2)c(C)c1,/,/,/,25.3%,/,/
CN(C)C[C@@H]1CN(C2CCOCC2)C[C@H]1NC(=O)C1CC=CCC1 (some centres undefined),/,/,/,97.5%,/,/
C/C(=N\OC(=O)c1ccc(F)cc1F)c1ccc(F)cc1F,/,/,/,-3.0%,/,/
CNC(=O)c1ccccc1Sc1cccc2cccc(C(=O)O)c12,9.8%,10.6%,18.8%,7.2%,6.6,-0.4%
CN(C)CCCNc1nc2cc(-c3cccc(C(F)(F)F)c3)sc2c(=O)n1C,?,?,?,-16.3%,-65.8*,18.4µM*
Cc1onc(-c2ccccc2Cl)c1C(=O)N1CCCCCC1,-22.4%,14.9%,-8.4%,-44.3%,4.2,-2.2%
COc1ccc(-c2cc(C(F)(F)F)n3ncc(C(=O)NCC4CCCO4)c3n2)cc1 (centres undefined),?,-1.6%,-0.6%,4.3%,-3.7,?
CCOc1ccc(N(C)S(=O)(=O)c2cc(-c3cc(C)no3)ccc2CC)cc1,18.4µM*,-21.7%,-19.9%,-5.6%,0.0,?
CCOC(=O)C(C(=O)OCC)C(c1ccccc1)N1CCN(c2ccccc2)CC1 (centres undefined),20.6µM*,1.8%,-2.5%,10.7%,-16.0,?
O=C(Nc1ccc2c(c1)nc1n2CCN(Cc2ccccc2)C1)c1cccs1,18.4µM*,0.4%,1.1%,0.0%,-94.1*,?
Cc1ccc(S(=O)(=O)N(C)C)cc1NC(=O)COc1ccc(-c2nnco2)cc1,-13.5%,20.1%,6.7%,10.5%,3.3,-5.8%
CCn1cc(CN2CCC3(CC2)CN(C)CC3COC)cn1 (centres undefined),/,/,/,95.1%,/,/
NC(c1ccccc1)c1csc(Nc2ccc(C(F)(F)F)cn2)n1 (centres undefined),13µM*,?,?,?,?,?
Cn1c(CNC(=O)C(Cc2ccccc2)NS(=O)(=O)c2ccc(Cl)cc2)cc(=O)n(C)c1=O (centres undefined),/,/,/,14.4%,/,/
CS/C(N)=N/N=C/c1cc(C)ccc1O,?,-0.4%,-11.1%,-9.7%,-26.3,-2.9%
N#CC(C#N)=C(N)/C(C#N)=C/c1cc(O)c(O)c(O)c1,?,-25.8%,-26.0%,5.01µM*!,-6.8,?
COc1ccc(NC(=O)C2(C)Cc3c(-c4ccc5c(c4)OCO5)ccnc3O2)cn1 (centres undefined),2.59µM*,?,2.91µM*,-0.7%,31.4,3.26µM*
CCc1ccccc1NC(=O)c1sc2nc(C)cc(C)c2c1N,?,-17.2%,-4.4%,-14.0%,?,18.4µM*
O=C(c1ccc(F)cc1)C1CCN(C(=O)NCc2ccccc2)CC1,23.1µM*,-14.5%,-0.6%,-4.6%,-4.7,16.4µM*
COc1ccc2nc(NC(=O)C3CCCN(S(=O)(=O)c4cccc5nonc45)C3)sc2c1 (centres undefined),?,-5.5%,-7.8%,59.7%,-52.7*,?
COc1ccc(NC(=O)C(=O)Nc2ccc3nc4n(c(=O)c3c2)CCCCC4)c(OC)c1,-6.9%,/,/,4.2%,/,-6.9%
COc1ccc(OC)c(NC(=O)C2CCCN(S(=O)(=O)c3c(C)noc3C)C2)c1 (centres undefined),?,2.2%,1.9%,-11.2%,16.2,-21.7%
COc1cc(C(=O)NCC2(c3ccccc3)CC2)cc(OC)c1OC,/,/,/,-22.9%,/,/
CC(C)(C)c1nc(CN2CCCCC2)cc(CN2CCCCC2)c1O,?,-9.1%,-6.3%,0.0%,-5.6,18.4µM*
CC(=O)N1CCN(c2ncnc3c2c(-c2ccccc2)cn3-c2cccc(C)c2)CC1,/,/,/,-12.4%,/,/
SMILES,TDP1 cell noCPT,HT1080NT lethal,HT1080 IDH1KD tx,ALOX12 inh,IL-1B inflam inh,TDP1 cell CPT
O=C(Nc1ccc(Cc2ccncc2)cc1)c1cccc([N+](=O)[O-])c1,?,0.5%,-14.8%,-13.4%,-14.6,?
Cc1ccc2c(c1)Oc1cc(Cl)c(S(=O)(=O)N(C)Cc3ccccc3)cc1C(=O)N2,/,/,/,-12.9%,/,/
COc1cc(C(=O)CC2(O)C(=O)N(Cc3ccccc3Cl)c3ccccc32)cc(OC)c1OC (centres undefined),5.17µM*,/,/,-7.4%,/,5.8µM*
CCCc1nc2c(C)cc(Br)cn2c1Cc1ccc(OC)cc1C,20.6µM*,?,?,-21.0%,-1.8,?
Cn1c(NCc2cccnc2)nc2cc(-c3cccc(C(F)(F)F)c3)sc2c1=O,?,-6.2%,11.5%,-7.9%,2.1,?
CCOC(=O)N1CCC2(CC1)C(C#N)=C(N)Oc1n[nH]c(C)c12,-4.3%,12.2%,7.2%[9.24 µM],-1.8%,15.6,-17.6%
NCC1CCN(c2nc3ccccc3c3c2CCCC3)CC1,11.6µM*,-27.4%,?,?,-94.8*,20.6µM*
CC(=O)c1cn(CC(=O)Nc2ccccc2)c2ccccc12,13µM*,-29.3%,-14.5%,14.3%,21.3,14.6µM*
CC(=O)NCCc1ccc(O)cc1,-16.5%,13.1%,-0.3%,-29.8%,14.5,-7.3%
CC1CC(C)C(=NNC(N)=O)C(C(O)CC2CCC(=O)NC2=O)C1 (centres undefined),2.31µM*,-2.8%,?,27.1%,-17.3,1.64µM*
COC(=O)Cn1c(CN2CCN(c3ccccc3F)CC2)nc2c1c(=O)n(C)c(=O)n2C,8.2µM*,1.7%,11.1%,26.2%,36.0,5.8µM*

# Compound activity: PubChem BioAssay, National Center for Advancing Translational Sciences (NCATS)
